Compounds with a hit are over-represented: about 3.8% of the library has one in this group of screens.
ADAM17 inh = ADAM17 inhibition, QFRET primary screen; P78536; recombinant ADAM17, EDANS/DABCYL FRET peptide cleavage; inhibition, % at 6.95 µM; actives 0.83% (n = 370,000); AID 720648;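 active means inhibition above the mean of compounds lying between control limits plus 3 SD, set per campaign, cut at about 8.5% in these data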;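 further: 0% = DMSO-only wells as the low control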
proKLK7 act = proKLK7 (human) activation, primary screen; actives 0.9% (n = 370,000); activation, % at 7 µM; purified proKLK7, EDANS-DABCYL substrate fluorescence; 100% is mature enzyme control, 0% vehicle; P49862;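 active means activation above the mean of all tested compounds plus 3 SD, computed per campaign excluding outliers beyond control limits, cut at about 13% in these data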
rRNA inh HTS = inhibits bacterial ribosomal RNA function over humanized ribosomes; E. coli WT GFP vs humanized-ribosome RFP mutants, fluorescence, 24 h; stronger effect = lower value; DMSO median 0, no signal -100; GFP signal change (wild-type ribosome), % (concentration not given with the values); actives 1.6% (n = 350,000); AID 720706;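 active means significant combined selectivity score with lowered wild-type GFP, culture density cut under 30%, mutant RFP and density less affected; inactive means any of these conditions unmet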
FGF22 binding = shifts melting point of recombinant human FGF22; Q9HCT0; recombinant FGF22 thermal shift, SYPRO orange fluorescence; percent of sucrose octasulfate shift, DMSO zero; activity (Tm shift, normalised), % at 9.99 µM; actives 1.5% (n = 340,000); AID 651658;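 active means mean Tm shift, scaled 0 neutral to 100 positive control, at about 1.3% or above, every replicate too, limit read from the data; inconclusive means no clear call, values can overlap the other calls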
Target sequence (Q9HCT0 whole entry, looked up): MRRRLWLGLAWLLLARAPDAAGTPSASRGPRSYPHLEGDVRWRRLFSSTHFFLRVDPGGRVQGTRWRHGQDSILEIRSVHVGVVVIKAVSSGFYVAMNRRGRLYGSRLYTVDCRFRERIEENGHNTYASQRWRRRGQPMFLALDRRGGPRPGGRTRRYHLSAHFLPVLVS
ADAM10 inh = inhibits human ADAM10 | actives 0.62% (n = 370,000) | AID 720582 | recombinant ADAM10, EDANS/DABCYL FRET peptide cleavage, 3 h | inhibition, % at 7 µM;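 active means inhibition above a per-campaign cutoff equal to the mean of compounds falling between control-based bounds plus 3 SD, cut at about 20% in these data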;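 further: 0% = DMSO wells while the 100% control is not disclosed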
Target sequence (O14672 214-748 limits assumed): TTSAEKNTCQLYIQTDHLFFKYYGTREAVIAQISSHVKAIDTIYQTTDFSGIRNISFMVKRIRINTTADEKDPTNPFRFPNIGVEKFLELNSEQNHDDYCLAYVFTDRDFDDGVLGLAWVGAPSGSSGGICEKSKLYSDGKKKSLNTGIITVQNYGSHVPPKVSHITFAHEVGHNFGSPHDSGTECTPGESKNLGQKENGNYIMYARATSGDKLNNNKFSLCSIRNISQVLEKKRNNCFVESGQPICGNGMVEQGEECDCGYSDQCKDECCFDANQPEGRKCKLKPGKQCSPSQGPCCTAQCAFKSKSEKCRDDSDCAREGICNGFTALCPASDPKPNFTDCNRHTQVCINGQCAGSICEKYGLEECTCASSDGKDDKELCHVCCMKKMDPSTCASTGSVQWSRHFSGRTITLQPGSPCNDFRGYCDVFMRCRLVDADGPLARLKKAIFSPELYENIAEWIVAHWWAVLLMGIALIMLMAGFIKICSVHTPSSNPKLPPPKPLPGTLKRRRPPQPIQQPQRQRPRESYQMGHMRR
ADAM10 counter = ADAM10 inhibition, counter-screen for ADAM17 exosite hits; shares compounds with ADAM17 inh; recombinant ADAM10, EDANS/DABCYL FRET peptide cleavage, 3 h; inhibition, % at 6.95 µM; actives 47% (n = 2,900);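 active means mean inhibition over the triplicate runs exceeds the activity threshold set in the earlier primary screen, cut at about 20% in these data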;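 further: 0% = DMSO wells and 100% = marimastat wells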
ADAM17 confirm = human ADAM17 inhibition, confirmation; shares compounds with ADAM17 inh; recombinant ADAM17, EDANS/DABCYL QFRET peptide cleavage; inhibition, % at 6.95 µM; actives 65% (n = 2,900); AID 743257;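 active means mean inhibition across replicates above the hit cutoff set in the primary screen, cut at about 8.5% in these data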;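 further: 0% = DMSO wells and 100% = marimastat wells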
HepG2 cytotox = HepG2 cell cytotoxicity | shares compounds with rRNA inh HTS | HepG2 viability, ATP luminescence, 72 h | activity change, negative = cytotoxicity, unspecified at 26 µM | 30 tested, under 10 active | AID 743480;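 active means compounds whose fitted half-maximal signal-loss concentration is at most twice their highest valid dose; inconclusive means flat curve with 30 to 70% signal loss, or poor fit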
AID977621 = growth inhibition of wild-type GFP E. coli, dose response, H69 mutant RFP, cherry-pick; shares compounds with rRNA inh HTS; 1,900 tested, under 10 active; AID 977621; E. coli wild-type GFP strain growth, fluorescence, 24 h; activity change, negative = inhibition at 50 µM;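 active means Wild-type ribosome reporter drop at least double the humanized mutant ribosome reporter drop, growth loss under a set limit; inconclusive means no clear call, values can overlap the other calls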;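 further: wild-type GFP and H69 mutant RFP strains grown together 50/50 in each well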
AID977628 = E. coli growth inhibition, wild-type GFP versus h24 humanized RFP strain, dose response, h24 mutant RFP vs wild-type GFP, cherry-pick; shares compounds with rRNA inh HTS; activity change, negative = inhibition at 50 µM; E. coli WT GFP strain growth, fluorescence, 24 h; AID 977628; 1,900 tested, under 10 active;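 active means compound lowering the normal-ribosome reporter at least twice as much as the humanized-ribosome reporter, growth loss under a set limit; inconclusive means no clear call, values can overlap the other calls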;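 further: wild-type GFP and h24 humanized RFP strains co-cultured 1 to 1 per well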
* = called active by the depositor; ? = inconclusive; . = no result shown.

SMILES	ADAM17 inh	proKLK7 act	rRNA inh HTS	FGF22 binding	ADAM10 inh	ADAM10 counter	ADAM17 confirm	others
CC(C)NC(=O)N[C@H]1C=C[C@@H](CC(=O)NCCCN(C)C)O[C@H]1CO	.	.	-0.7	-0.1	.	.	.
C#CCOc1nc(Nc2cccc([N+](=O)[O-])c2)nc(OCC#C)n1	2.9	0.7	-17.6*	0.2	7.2	.	.	AID977621=-10.7;AID977628=-2.5
CCC(=O)Nc1ccc2c(c1)C(=O)N(C)C[C@H](OC)[C@@H](C)CN(C(=O)c1cnccn1)[C@H](C)CO2	.	.	4.8	0.1	.	.	.
COc1cccc(NC(=O)N2C[C@H](O)COC[C@H]3O[C@H](CC(=O)NCCCN4CCOCC4)CC[C@@H]32)c1	.	.	2.1	-0.2	.	.	.
Nc1n[nH]c(N)c1N=Nc1ccc(Cl)cc1	10.5*	-0.1	.	0.3	16.6	2.1	2.1
COc1ccc(-n2c(COc3cccc(C)c3)n[nH]c2=S)cc1	-0.9	0.1	-20.3*	-0.1	0.2	.	.	AID977621=-6.47;AID977628=0.601
CC(=O)Nc1ccc(C2=NNC(=NCC3CCCO3)SC2)cc1 (centres undefined)	-7.6	-0.8	-10.7	0.2	-22.6	.	.
CC[C@@]1(C(=O)OC)N[C@H](CN(C)C(=O)Nc2ccc(C(F)(F)F)cc2)[C@@H]2C(=O)N(C)C(=O)[C@@H]21	-2.8	-0.7	7.0	-0.4	-7.7	.	.
O=C(c1cccc(F)c1)N1CC2(C1)[C@H](c1ccccc1)[C@@H](CO)N2C(=O)C1CCC1	.	.	-1.3	.	.	.	.
Cc1cc(C)n(Cc2ccc(C(=O)NCc3ccco3)o2)n1	9.4*	0.3	.	.	-0.3	-7.6	-1.6
CO[C@@H]1CN(C)C(=O)c2ccc(NC(=O)c3nc4ccccc4s3)cc2OC[C@@H](C)N(Cc2cncnc2)C[C@H]1C	.	.	-9.8	0.2	.	.	.
COc1ccc(C(=O)CC(=O)Nc2ccc([N+](=O)[O-])cc2)cc1	9.5*	-0.2	14.9	-0.1	16.2	25.3*	11.6*
O=C(/C=C/c1ccc(N2CCCCC2)c([N+](=O)[O-])c1)c1ccc(O)cc1	9.4*	-0.2	-52.8	43.1*	15.6	25.8*	14.2*
COCCN(C(=O)c1ccccc1F)c1nnc(-c2ccc(OC)cc2)s1	2.6	0.1	-24.2*	-0.1	2.1	.	.	AID977621=1.59;AID977628=?
Cc1cc(C)n2nc(N)c(N=Nc3ccccc3)c2n1	-3.8	-0.1	13.8	0.0	-5.4	.	.
c1ccc(CSc2nnc(SCc3ccccn3)s2)nc1	9.0*	0.3	.	.	9.3	5.1	8.5
O=C(CCc1ccccc1)N[C@H]1[C@@H](OC(=O)c2ccco2)CCC[C@]12C(=O)N(Cc1ccccc1)c1ccccc12	3.7	-0.5	.	.	5.0	.	.
CC(C)(C)OC(=O)N(Cc1ccccc1)Cc1ccccc1OCc1ccc(NC(=O)C2CCC2)cc1	13.1*	-0.3	-5.5	0.0	8.3	12.9	11.0*
O=C(COn1nnc2ccc(S(=O)(=O)N3CCOCC3)cc21)NCCc1ccccc1	12.6*	0.1	-2.1	.	7.8	-1.6	1.4
COc1ccc2c3c(n(C)c2c1)[C@@H](CO)N(Cc1ccccc1)CC31CN(C(=O)Nc2cccc(F)c2)C1	.	.	-2.5	0.2	.	.	.
Cc1cccc(NC(=O)c2cccc(NC(=O)c3ccco3)c2)c1	-0.1	-0.3	-17.7	0.0	3.0	.	.
O=C(NC1CCCCC1)NC12CC3CC(CC(C3)C1)C2	0.7	-1.2	11.3	0.1	-1.4	.	.
CC(CNc1ccc(Cl)cc1)(CNc1ccc(Cl)cc1)[N+](=O)[O-]	9.9*	-0.3	-20.3*	0.2	14.2	24.8*	7.8	HepG2 cytotox=16.3;AID977621=?;AID977628=?
COc1cc(/C=N/NC(=O)c2ccncc2)ccc1Oc1ccc([N+](=O)[O-])cn1	1.5	0.0	25.6	0.2	3.9	.	.
OC(c1ccccc1)(c1ccccc1)C1CCN(CCCNc2ccc(C(F)(F)F)cc2)CC1	9.4*	0.7	.	.	16.6	19.5	10.9*
SMILES	ADAM17 inh	proKLK7 act	rRNA inh HTS	FGF22 binding	ADAM10 inh	ADAM10 counter	ADAM17 confirm	others
COc1ccc(NC(=O)c2ccc3c(c2)NC(=O)CS3)cc1	9.5*	1.6	6.3	-0.5	4.5	9.4	6.3
O=C1CCN(S(=O)(=O)c2ccccc2)CCN1CCOCc1cccc(F)c1	10.1*	0.4	-4.0	-0.1	11.1	-2.6	2.8
CNC(=O)C[C@@H]1CC[C@H]2[C@H](COc3ccc(NC(=O)NC4CCCC4)cc3C(=O)N2C)O1	.	.	-0.7	-0.1	.	.	.
Cc1cccc(C)c1NC(=O)C1(C)CSCC(=O)N1CCc1ccc(O)cc1 (centres undefined)	11.3*	0.1	-3.7	0.2	6.2	-7.3	1.4
CCCC(=O)Nc1ccc2c(c1)C(=O)N(C)[C@@H]1CC[C@@H](CC(=O)NCC3CCCCC3)O[C@H]1CO2	.	.	2.7	-0.4	.	.	.
COC(=O)C1=C(C)N(c2cccc(C)c2)C(=O)/C1=C\c1cccs1	8.7*	0.1	.	.	12.1	5.0	5.1
C[C@@H]1CC[C@H](Cc2ccc(-n3cccc3)cc2)N1C(=O)OC(C)(C)C	-3.1	-0.7	-0.4	-0.3	1.7	.	.
COc1ccccc1NS(=O)(=O)c1cc(NC(=O)CNC(=O)c2ccccc2)ccc1C	9.1*	0.4	-20.0*	-0.2	15.8	4.7	5.4	AID977621=?
CN1C(=O)c2cc(NC(=O)C3CC3)ccc2OC[C@H]2O[C@H](CC(=O)NCCN3CCCC3)CC[C@@H]21	.	.	1.9	0.0	.	.	.
CC(C)NC(=O)N(C)C[C@H]1Oc2cc(C#Cc3cccc(F)c3)ccc2S(=O)(=O)N([C@H](C)CO)C[C@H]1C	.	.	-9.0	-0.6	.	.	.
CCC(Oc1ccc2c(=O)c(-c3ccccc3OC)coc2c1)C(=O)OCc1ccccc1 (centres undefined)	11.0*	0.8	.	.	17.2	27.2*	12.5*

Screening results from PubChem.
